For 7 compounds, Potency and outcome results are on record in PubChem BioAssay (Tox21).

Each structure is given as a SMILES string. Results filed as inconclusive are left out. Active and inactive are the calls of the source. Unless noted, calls come from the whole dose curve.

Assay [1] in a line: Nuclear factor erythroid 2-related factor 2/antioxidant responsive element (Nrf2/ARE) small molecule agonists: qHTS cell viability counter screen in human keratinocytes (AID 1919968; active = well fitted cell-killing curve with a large enough effect in the repeat runs; note: nearly all actives have a fitted effect of over 55% in size). A digest of the protocol:
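Seed 1,500 KeratinoSens cells per well, then incubate 5 h at 37 C/5% CO2. Add compounds in DMSO and incubate 23 h. Add CellTiter-Fluor, wait 1 h and read fluorescence.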
(In general: In qHTS, concentration-response curves come from the screen itself.)

Assay [2] can be described thus: Nuclear factor erythroid 2-related factor 2/antioxidant responsive element (Nrf2/ARE) small molecule agonists: luciferase reporter gene qHTS assay in human keratinocytes (AID 1919969). Note: nearly all actives have a fitted effect of over 35% in size. Note: potency is the fitted concentration of half-maximal effect. For orientation: A reporter such as luciferase makes a cellular process visible.
Assay [3] has as its target Gonadotropin-releasing hormone receptor (Homo sapiens) (UniProt P30968). The assay can be described thus: Human gonadotropin-releasing hormone receptor (GnRHR) small molecule agonists, calcium flux assay in GnRHR-HEK293 cells (AID 1920063). Note: nearly all actives have a fitted effect of over 35% in size. Put shortly: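 Cells: HEK293 stably expressing human GnRHR. Steps: overnight (18 h) culture, 1 h calcium dye loading at 37 C, compound addition, kinetic fluorescence read at 480/540 nm. Each compound tested at 15 concentrations in triplicate.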
(Calcium flux is commonly read through the fluorescence of an indicator in the cells.)

Assay [4] is described as follows: G protein-coupled receptor (GPCR) small molecule agonists, calcium flux assay: HEK293 wild type cell line counter screen (AID 1920065). Put shortly:
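Counter-screen of the Tox21 10K library for non-specific calcium release: dye-loaded cells received compounds in DMSO and were monitored by kinetic fluorescence (480/540 nm, 3 min). Fifteen concentrations, run in triplicate.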

The nature of assay [5]: p53 small molecule agonists, cell-based qHTS assay with human liver microsomes (AID 1963577).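 Note: p53 response element beta-lactamase reporter cells with liver microsomes plus NADPH.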 Put shortly:
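HLM-supplemented p53RE-bla reporter assay: 16 h compound exposure at 37 C, microsomes and NADPH each 0.5 mg/mL final, read by fluorescence intensity.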

The nature of assay [6]: p53 small molecule agonists, cell-based qHTS assay with rat liver microsomes (AID 1963578). Put shortly: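 Quantitative HTS of the Tox21 10K library: p53RE-bla cells, rat liver microsomes plus NADPH at 0.5 mg/mL final each, 16 h at 37 C, beta-lactamase fluorescence detection.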
Assay [7] in a line: p53 small molecule agonists, cell-based qHTS assay with human liver microsomes: qHTS cell viability counter screen (AID 1963579). Note: nearly all actives have a fitted effect of over 45% in size. Put shortly: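 Viability of p53RE-bla cells is measured as CellTiter-Glo luminescence following a 16 h, 37 C incubation with compound, liver microsomes from human donors and NADPH.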
A short description of assay [8]: p53 small molecule agonists, cell-based qHTS assay with rat liver microsomes: qHTS cell viability counter screen (AID 1963580). Note: nearly all actives have a fitted effect of over 45% in size. Put shortly: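 p53RE-bla HCT-116 cells (4,000/well) rested 5 h at 37 C, then given Tox21 compounds in DMSO with rat liver microsomes (0.5 mg/mL final) plus NADPH (0.5 mg/mL final) for 16 h at 37 C. Viability read by CellTiter-Glo luminescence after 30 min at room temperature.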

A short description of assay [9]: p53 small molecule agonists, cell-based qHTS assay (AID 1963582; active = well fitted activation curve with a large enough effect in the signal ratio in the repeat runs, not every such curve was filed as active; the % refers to the signal ratio). A digest of the protocol: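 Quantitative HTS in p53RE-bla cells: after a 5 h settling period, compounds delivered in DMSO were left on cells for 16 h at 37 C, and reporter induction was measured as fluorescence following 2 h substrate loading.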
Assay [10] has as its target 5-hydroxytryptamine receptor 2A (Homo sapiens) (UniProt P28223). In words: 5-hydroxytryptamine receptor 2A (HTR2A) small molecule antagonists, cell-based qHTS assay (AID 1963586). Note: nearly all actives have a fitted effect of over 45% in size. Note: potency is the fitted concentration of half-maximal effect. Put shortly:
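Antagonist-mode intracellular calcium assay: DOI (4 nM) added after 5 min compound pre-incubation at room temperature to dye-loaded HTR2A-CHO cells. Fluorescence followed for 3 min, sampled every second.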

For assay [11] the target is unchanged. The assay can be described thus: 5-hydroxytryptamine receptor 2A (HTR2A) small molecule agonists, cell-based qHTS assay (AID 1963587). Note: nearly all actives have a fitted effect of over 30% in size. Note: potency is the fitted concentration of half-maximal effect. A digest of the protocol:
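HTR2A-CHO cells, plated 18 h at 37 C/5% CO2, dye-loaded 1 h at 37 C; compounds in DMSO added by pin tool (agonist mode). Intracellular calcium flux read as kinetic fluorescence on FDSS over 2 min at 1 s intervals.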

Assay [12] addresses Muscarinic acetylcholine receptor M1 (Homo sapiens) (UniProt P11229). The assay can be described thus: Cholinergic receptor muscarinic 1 (CHRM1) small molecule agonists, cell-based qHTS assay (AID 1963589). Note: nearly all actives have a fitted effect of over 35% in size. A digest of the protocol:
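Agonist-mode qHTS in CHO cells stably carrying human muscarinic M1. Intracellular calcium is tracked by fluorescence every second after compound transfer; each compound runs at 15 concentrations in three independent runs.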

Assay [13] can be described thus: cAMP Responsive Elements (CRE) small molecule agonists, cell-based qHTS assay (AID 1963590). Put shortly: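 Agonist mode qHTS in CRE-bla HEK 293T cells: compounds dosed from DMSO for 3 h at 37 C/5% CO2, followed by LiveBLAzer B/G FRET substrate for 2 h at room temperature.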
The nature of assay [14]: cAMP Responsive Elements (CRE) small molecule antagonists, cell-based qHTS assay (AID 1963591; active = well fitted inhibition curve with a large enough effect in the signal ratio in the repeat runs, not every such curve was filed as active; the % refers to the signal ratio). A digest of the protocol: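 Antagonist mode: test compounds are co-incubated with the adenylyl cyclase activator NKH477 (0.25 uM final) on CRE-bla HEK293T cells for 3 h at 37 °C, followed by LiveBLAzer substrate loading.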
Assay [15] addresses D(2) dopamine receptor (Homo sapiens) (UniProt P14416). In words: Dopamine D2 receptor (DRD2) small molecule antagonists, cell-based qHTS assay (AID 1963595; active = well fitted inhibition curve with a large enough effect in the signal ratio in the repeat runs, with a control signal flat; the % refers to the signal ratio). Put shortly: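 Stable D2 receptor HEK293 line, 24 h after seeding. Compound preincubated 10 min, then quinpirole (12 nM) with forskolin analogue NKH477 (200 nM), 30 min, room temperature. Detection by time-resolved FRET of cAMP.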

A short description of assay [16]: p53 small molecule agonists, cell-based qHTS assay: qHTS cell viability counter screen (AID 1963581). Note: nearly all actives have a fitted effect of over 45% in size. Put shortly: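 Cells: HCT-116 with p53 response element-driven beta-lactamase. Treatment: 16 h, 37 C, compounds in DMSO. Read: CellTiter-Glo luminescence after 30 min RT.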
The target in assay [17] is D(2) dopamine receptor (Homo sapiens) (UniProt P14416). The assay can be described thus: Dopamine D2 receptor (DRD2) small molecule agonists, cell-based qHTS assay (AID 1963594). Note: nearly all actives have a fitted effect of over 35% in size. A digest of the protocol: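 HEK293 cells stably expressing DRD2 were cultured 24 h at 37 C, then given Ro20-1724 (0.1 mM final) and compounds for 10 min at room temperature. NKH477 (200nM) was then added for 30 min. cAMP was read by HTRF.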

In assay [18] the target is Muscarinic acetylcholine receptor M1 (Homo sapiens) (UniProt P11229). In words: Cholinergic receptor muscarinic 1 (CHRM1) small molecule antagonists, cell-based qHTS assay (AID 1963588). Note: nearly all actives have a fitted effect of over 40% in size. Put shortly: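 CHRM1-CHO calcium-flux assay, antagonist mode. Cells were seeded 18 h, dye-loaded 1 h at 37 C and given compound for 5 min at RT, then acetylcholine was added at 50nM. FDSS fluorescence was read 3 min; 15 concentrations, three runs.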

In assay [19] the target is Beta-2 adrenergic receptor (Homo sapiens) (UniProt P07550). In words: Adrenergic beta2 receptor (ADRB2) small molecule antagonists, cell-based qHTS assay (AID 1963592). Note: series mostly up to about 92 µM; nearly all actives have a fitted effect of over 50% in size. A digest of the protocol: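 Cells (CHO, stable ADRB2 overexpression) incubated 18-20hr at 37C; compounds added from DMSO; agonist mix (1nM isoproterenol, 100uM IBMX, 25uM Ro-20-1724) added; 0.5hr RT; d2-cAMP and anti-cAMP-cryptate added; 1hr RT; 665/615 nm read.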
Chain of Beta-2 adrenergic receptor (Homo sapiens) (P07550 whole entry, looked up): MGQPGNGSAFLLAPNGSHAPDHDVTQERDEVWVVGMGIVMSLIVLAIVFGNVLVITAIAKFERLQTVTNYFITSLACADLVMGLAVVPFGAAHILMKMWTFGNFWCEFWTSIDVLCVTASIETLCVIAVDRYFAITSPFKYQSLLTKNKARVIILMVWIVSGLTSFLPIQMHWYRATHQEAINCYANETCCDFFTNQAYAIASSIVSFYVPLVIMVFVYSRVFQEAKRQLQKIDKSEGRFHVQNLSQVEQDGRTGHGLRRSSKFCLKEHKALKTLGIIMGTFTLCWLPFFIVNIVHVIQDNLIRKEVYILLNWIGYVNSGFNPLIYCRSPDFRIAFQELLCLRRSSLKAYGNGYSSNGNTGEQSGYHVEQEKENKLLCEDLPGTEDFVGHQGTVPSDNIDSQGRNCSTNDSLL

Chain of Muscarinic acetylcholine receptor M1 (Homo sapiens) (P11229 whole entry, looked up): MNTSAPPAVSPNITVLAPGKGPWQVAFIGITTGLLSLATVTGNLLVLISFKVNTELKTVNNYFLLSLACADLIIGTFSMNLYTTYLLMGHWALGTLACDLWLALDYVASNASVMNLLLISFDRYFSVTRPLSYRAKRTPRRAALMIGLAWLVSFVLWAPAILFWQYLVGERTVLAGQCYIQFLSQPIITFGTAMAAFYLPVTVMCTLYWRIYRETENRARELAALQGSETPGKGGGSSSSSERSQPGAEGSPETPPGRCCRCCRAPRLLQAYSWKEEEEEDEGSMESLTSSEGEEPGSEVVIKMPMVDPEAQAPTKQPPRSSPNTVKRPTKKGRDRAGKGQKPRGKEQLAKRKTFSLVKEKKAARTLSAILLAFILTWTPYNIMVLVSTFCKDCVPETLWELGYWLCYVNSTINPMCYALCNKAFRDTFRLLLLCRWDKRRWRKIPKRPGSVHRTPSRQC
Chain of 5-hydroxytryptamine receptor 2A (Homo sapiens) (P28223 whole entry, looked up): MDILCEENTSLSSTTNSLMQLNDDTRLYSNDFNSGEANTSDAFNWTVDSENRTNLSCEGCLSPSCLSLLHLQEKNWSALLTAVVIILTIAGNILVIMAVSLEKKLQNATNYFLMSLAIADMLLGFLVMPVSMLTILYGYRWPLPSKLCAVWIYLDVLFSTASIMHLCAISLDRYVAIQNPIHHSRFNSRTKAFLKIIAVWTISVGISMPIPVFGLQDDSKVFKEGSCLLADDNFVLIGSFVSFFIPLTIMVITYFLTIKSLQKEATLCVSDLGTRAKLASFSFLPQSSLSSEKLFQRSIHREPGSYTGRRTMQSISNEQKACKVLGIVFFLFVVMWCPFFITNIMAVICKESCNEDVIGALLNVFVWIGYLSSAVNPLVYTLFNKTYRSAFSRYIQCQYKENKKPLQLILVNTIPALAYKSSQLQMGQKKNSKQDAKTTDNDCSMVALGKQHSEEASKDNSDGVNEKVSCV
Chain of D(2) dopamine receptor (Homo sapiens) (P14416 whole entry, looked up): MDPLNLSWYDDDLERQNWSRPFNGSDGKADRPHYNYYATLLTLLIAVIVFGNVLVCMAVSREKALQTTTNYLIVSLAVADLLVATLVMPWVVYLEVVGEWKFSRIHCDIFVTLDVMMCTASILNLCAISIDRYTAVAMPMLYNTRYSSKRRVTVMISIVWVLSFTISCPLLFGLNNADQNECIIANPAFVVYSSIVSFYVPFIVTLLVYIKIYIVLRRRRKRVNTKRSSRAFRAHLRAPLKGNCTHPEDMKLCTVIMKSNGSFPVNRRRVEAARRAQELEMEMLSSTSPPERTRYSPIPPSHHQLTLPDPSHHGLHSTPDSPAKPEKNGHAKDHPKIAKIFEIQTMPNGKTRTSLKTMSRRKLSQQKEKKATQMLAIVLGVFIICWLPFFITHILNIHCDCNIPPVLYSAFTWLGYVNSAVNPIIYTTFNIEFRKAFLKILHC
Chain of Gonadotropin-releasing hormone receptor (Homo sapiens) (P30968 whole entry, looked up): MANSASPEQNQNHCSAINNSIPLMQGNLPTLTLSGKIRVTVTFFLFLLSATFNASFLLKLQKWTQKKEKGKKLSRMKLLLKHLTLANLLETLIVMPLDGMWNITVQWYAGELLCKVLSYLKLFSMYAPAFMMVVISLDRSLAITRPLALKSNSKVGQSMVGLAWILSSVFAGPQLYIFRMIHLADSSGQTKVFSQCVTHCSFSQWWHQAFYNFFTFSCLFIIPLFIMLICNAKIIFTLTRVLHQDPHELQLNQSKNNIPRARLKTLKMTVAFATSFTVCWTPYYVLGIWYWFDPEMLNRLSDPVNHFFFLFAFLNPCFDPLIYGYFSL

As to `Oc1ccc(C2CNCCc3c2cc(O)c(O)c3Cl)cc1` (configuration not stated), the Potency entry in assay [1], in assay [2], in [3], in assay [5], in assay [6] and in assay [7] was “inactive” in each case. The Potency result in [8], in assay [9], in assay [12], in assay [13], in assay [14] and in assay [15] was “inactive” each time. For the same compound, in assay [4], the outcome was inactive. For the same compound, the Potency in assay [10] was 259 nM (active); in assay [11], 151 nM (active).
Turning to `Cc1cc(O)c(C)c(C)c1O`, the Potency entry in [1], in assay [2], in assay [3], in assay [5], in [6] and in [7] was “inactive” each time. Besides, the Potency result in [8], in assay [16], in [9], in assay [10], in [11] and in [12] was “inactive” throughout. For the same compound, the Potency entry in [13], in assay [14], in [17] and in assay [15] was “inactive” in each case. Further, in assay [4], the result was inactive.
For the compound `CCCCCCCCCCCc1ccccc1`, the Potency result in [1], in assay [2], in assay [3], in assay [5], in assay [6] and in assay [7] was “inactive” each time. The Potency result in assay [8], in assay [16], in assay [11], in assay [18], in assay [12] and in assay [13] was “inactive” throughout. Besides, the Potency entry in [14], in assay [19], in assay [17] and in [15] was “inactive” throughout. In addition, in assay [4], the outcome was inactive.
For `CCCCCC[C@@H](CCC)C(=O)O`, the Potency entry in [1], in assay [2], in assay [3], in [5], in assay [6] and in assay [7] was “inactive” each time. The Potency result in assay [8], in [16], in assay [9], in assay [11], in assay [18] and in assay [12] was “inactive” each time. The Potency entry in assay [13], in [14], in assay [17] and in assay [15] was “inactive” in each case. Also, in [4], the outcome was inactive.
`CCOC(=O)[C@H](O)[C@@H](O)C(=O)OCC`: the Potency entry in assay [1], in assay [2], in assay [3], in assay [5], in assay [6] and in assay [7] was “inactive” each time. Further, the Potency entry in [8], in assay [16], in assay [11], in assay [18], in [12] and in assay [13] was “inactive” each time. The Potency result in assay [14], in [19], in assay [17] and in assay [15] was “inactive” in each case. In addition, the result in assay [4] was inactive.
In the case of `Nc1ccc(C(=O)NCC(=O)O)cc1`, the Potency result in [1], in assay [2], in assay [3], in [5], in assay [6] and in [7] was “inactive” each time. In addition, the Potency result in assay [8], in assay [16], in [11], in [18], in assay [13] and in assay [14] was “inactive” each time. Further, the Potency entry in [19], in assay [17] and in assay [15] was “inactive” each time. The result in assay [4] was inactive.
Consider `O=C1CCCCCCCCCCOCCCCO1`, for which the Potency entry in assay [1], in assay [3], in assay [5], in assay [6], in [7] and in assay [8] was “inactive” in each case. Also, the Potency entry in [16], in assay [9], in assay [10], in [11], in [12] and in assay [13] was “inactive” throughout. Moreover, the Potency entry in assay [14], in assay [19], in assay [17] and in assay [15] was “inactive” in each case. Also, the Potency in assay [2] was 30600 nM (active). In assay [4], the result was inactive.
